Results reported in PubChem BioAssay (Tox21).
Records with an inconclusive call do not appear. Active and inactive are the calls of the source. Unless noted, calls follow the shape of the dose curve; as a rule, active = well fitted curve in the direction sought with a large enough effect in the repeat runs; inconclusive = weak or mixed curves; inactive = no such curve, though single readings can be large; an effect the other way counts as inactive or inconclusive.

Legend:
[1] = target: Peroxisome proliferator-activated receptor delta (Homo sapiens) (UniProt Q03181); assay: qHTS assay to identify small molecule agonists of the peroxisome proliferator-activated receptor delta (PPARd) signaling pathway (AID 743212; calls by dose curve)
Peroxisome proliferator-activated receptor delta (Homo sapiens), sequence (Q03181 whole entry, looked up): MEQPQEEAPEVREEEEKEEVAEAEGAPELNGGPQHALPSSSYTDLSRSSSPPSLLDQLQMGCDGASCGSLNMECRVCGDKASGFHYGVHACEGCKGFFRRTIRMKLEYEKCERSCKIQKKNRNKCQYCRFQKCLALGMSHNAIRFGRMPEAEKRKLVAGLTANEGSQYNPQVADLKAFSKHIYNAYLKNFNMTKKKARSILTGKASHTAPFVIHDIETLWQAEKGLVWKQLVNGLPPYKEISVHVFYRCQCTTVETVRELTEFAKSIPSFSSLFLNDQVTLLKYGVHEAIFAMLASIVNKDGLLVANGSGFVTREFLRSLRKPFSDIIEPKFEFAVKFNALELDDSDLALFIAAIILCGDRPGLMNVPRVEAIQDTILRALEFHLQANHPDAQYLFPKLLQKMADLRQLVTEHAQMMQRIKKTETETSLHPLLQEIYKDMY
In short: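 Cells expressing a UAS-driven beta-lactamase reporter (PPARd-bla HEK293H) were given test compounds after a 5 h settle and kept at 37 C. Reporter activity was then measured as FRET fluorescence using LiveBLAzer B/G substrate.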

[2] = qHTS assay to identify small molecule agonists of the farnesoid-X-receptor (FXR) signaling pathway - cell viability counter screen (AID 743218); also: nearly all actives have a fitted effect of over 45% in size
In short: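 Same-well cytotoxicity check on FXR-UAS-bla HEK 293T cells: 5 h attachment, 16 h compound at 37 C, CellTiter-Glo luminescence read at room temperature after 30 min.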

[3] = target: Vitamin D3 receptor (Homo sapiens) (UniProt P11473); assay: qHTS assay to identify small molecule agonists of the vitamin D receptor (VDR) signaling pathway (AID 743222; calls by dose curve)
Vitamin D3 receptor (Homo sapiens), sequence (P11473 whole entry, looked up): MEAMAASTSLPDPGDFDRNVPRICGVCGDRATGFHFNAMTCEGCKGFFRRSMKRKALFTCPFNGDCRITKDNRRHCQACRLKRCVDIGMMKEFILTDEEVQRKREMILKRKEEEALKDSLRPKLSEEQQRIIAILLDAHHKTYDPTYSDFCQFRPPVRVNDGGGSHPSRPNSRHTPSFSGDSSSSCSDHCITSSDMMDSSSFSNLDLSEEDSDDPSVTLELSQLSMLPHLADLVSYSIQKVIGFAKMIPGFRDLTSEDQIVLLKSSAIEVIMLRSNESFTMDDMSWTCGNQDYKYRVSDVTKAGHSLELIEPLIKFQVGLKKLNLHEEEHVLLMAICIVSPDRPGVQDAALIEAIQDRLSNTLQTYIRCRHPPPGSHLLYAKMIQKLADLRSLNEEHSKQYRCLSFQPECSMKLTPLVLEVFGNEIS
In short: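 Using LiveBLAzer B/G FRET detection, agonism was scored in VDR-bla cells exposed overnight (16 h, 37C) to DMSO-dissolved compounds; substrate incubation was 2 h at room temperature.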

[4] = target: Vitamin D3 receptor (Homo sapiens) (UniProt P11473); assay: qHTS assay to identify small molecule antagonists of the vitamin D receptor (VDR) signaling pathway (AID 743223; active = well fitted inhibition curve with a large enough effect in the signal ratio in the repeat runs, not every such curve was filed as active; the % refers to the signal ratio)
In short: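 Antagonist mode: compound added to VDR-bla cells alongside agonist 1alpha,25-dihydroxyvitamin D3 (3 nM final), incubation 16 h at 37C. Read-out is LiveBLAzer FRET fluorescence, 2 h at room temperature.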

[5] = qHTS assay to identify small molecule antagonists of the peroxisome proliferator-activated receptor delta (PPARd) signaling pathway - cell viability counter screen (AID 743213); also: nearly all actives have a fitted effect of over 50% in size
In short: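 Same-well viability: cells pre-incubated 5 h, dosed with compound plus 300 nM L165041, kept 17 h at 37 C, FRET substrate 2 h RT, then CellTiter-Glo 30 min RT and luminescence.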

[6] = target: Bile acid receptor (Homo sapiens) (UniProt Q96RI1); assay: qHTS assay to identify small molecule antagonists of the farnesoid-X-receptor (FXR) signaling pathway (AID 743217; active = well fitted inhibition curve with a large enough effect in the signal ratio in the repeat runs, not every such curve was filed as active; the % refers to the signal ratio)
Bile acid receptor (Homo sapiens), sequence (Q96RI1 whole entry, looked up): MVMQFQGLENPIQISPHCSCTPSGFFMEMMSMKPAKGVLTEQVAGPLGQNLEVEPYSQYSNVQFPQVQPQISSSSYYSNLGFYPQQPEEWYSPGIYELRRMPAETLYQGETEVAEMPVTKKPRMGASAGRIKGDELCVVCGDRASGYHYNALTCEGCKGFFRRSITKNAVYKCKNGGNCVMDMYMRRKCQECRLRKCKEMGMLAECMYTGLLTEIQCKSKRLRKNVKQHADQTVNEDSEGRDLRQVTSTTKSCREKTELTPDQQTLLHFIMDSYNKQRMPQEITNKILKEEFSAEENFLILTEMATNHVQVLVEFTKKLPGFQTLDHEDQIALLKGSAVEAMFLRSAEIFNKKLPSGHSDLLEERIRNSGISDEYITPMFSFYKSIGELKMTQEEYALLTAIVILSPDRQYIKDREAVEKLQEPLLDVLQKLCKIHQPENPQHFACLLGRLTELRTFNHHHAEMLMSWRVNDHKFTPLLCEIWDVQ
In short: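 Quantitative HTS, beta-lactamase reporter format: FXR-UAS-bla HEK 293T cells co-treated 16 h at 37 °C with compounds and 50 uM final chenodeoxycholic acid, then read by B/G FRET fluorescence.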

[7] = target: Bile acid receptor (Homo sapiens) (UniProt Q96RI1); assay: qHTS assay to identify small molecule agonists of the farnesoid-X-receptor (FXR) signaling pathway (AID 743220; active = well fitted activation curve with a large enough effect in the signal ratio in the repeat runs, not every such curve was filed as active; the % refers to the signal ratio)
In short: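 FXR-UAS-bla HEK 293T cells carrying a UAS-driven beta-lactamase reporter were plated for 5 h at 37C/5% CO2, then exposed to DMSO-dissolved Tox21 10K compounds for 16 h at 37C. A LiveBLAzer B/G FRET substrate was loaded for 2 h at room temperature before fluorescence reading.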

[8] = qHTS assay to identify small molecule antagonists of the farnesoid-X-receptor (FXR) signaling pathway - cell viability counter screen (AID 743221; active = well fitted cell-killing curve with a large enough effect in the repeat runs, not every such curve was filed as active; also: nearly all actives have a fitted effect of over 50% in size)
In short: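 Cytotoxicity counter screen run in the FXR-bla reporter wells: HEK 293T cells exposed to compound with 50 uM (final) chenodeoxycholic acid for 16 h, 37 C, then viability measured by CellTiter-Glo luminescence after 30 min, room temperature.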

[9] = qHTS assay to identify small molecule agonists of the vitamin D receptor (VDR) signaling pathway - cell viability counter screen (AID 743224); also: series mostly up to about 63 µM; nearly all actives have a fitted effect of over 50% in size
In short: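 Counter screen for cytotoxicity: VDR-bla cells at 2,000 cells/well, 16 h compound exposure, then CellTiter-Glo luminescence after the beta-lactamase measurement.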

[10] = target: Peroxisome proliferator-activated receptor delta (Homo sapiens) (UniProt Q03181); assay: qHTS assay to identify small molecule antagonists of the peroxisome proliferator-activated receptor delta (PPARd) signaling pathway (AID 743215; active = well fitted inhibition curve with a large enough effect in the signal ratio in the repeat runs, not every such curve was filed as active; the % refers to the signal ratio;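 also: cells stimulated with agonist L165041 at 300 nM final during compound exposure; series mostly up to about 62 µM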)
In short: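 Screen format: qHTS, antagonist mode. HEK293H PPARd-bla cells received compound and 300 nM L165041 (final), 17 h, 37 C. Beta-lactamase detected via FRET substrate fluorescence, 2 h, room temperature.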
% is scaled to controls: 0 for no effect and ±100 for the full control effect.

Cc1ccc(Cl)c(OCC(O)CNC(C)(C)C)c1 (centres undefined)
inactive: Potency [1] | Potency [2] | outcome [3] | outcome [4]

O=C(O)COCC(=O)O
inactive: Potency [5] | outcome [6] | Potency [2] | outcome [7] | Potency [8] | outcome [4] | outcome [9]

CC(=O)Nc1ccccc1O
inactive: Potency [5] | outcome [6] | Potency [2] | outcome [7] | outcome [3] | outcome [4] | outcome [9]

COC=O
inactive: activation [1] -8.76% [at 5.95 µM] | viability change, negative = cytotoxic [2] 22% [at 5.95 µM] | activity change, negative = cytotoxicity [8] 10.8% [at 5.95 µM]

CCCC(=O)OCCC(C)C
inactive: Potency [1] | Potency [2] | outcome [7] | Potency [8] | outcome [3] | outcome [9]

O=C(Nc1ccc2c(c1)Cc1ccccc1-2)C(F)(F)F
inactive: Potency [5] | outcome [6] | Potency [2] | outcome [7] | Potency [8] | outcome [3] | outcome [4] | outcome [9]

CC(O)C(C)O (centres undefined)
inactive: Potency [1] | outcome [10] | Potency [8] | outcome [3] | outcome [4]

CC1(C)CC(=O)CC(C)(C)N1
inactive: Potency [1] | Potency [2] | Potency [8] | outcome [3] | outcome [9]

C=C[Si]1(C)O[Si](C)(C=C)O[Si](C)(C=C)O[Si](C)(C=C)O1 (centres undefined)
inactive: Potency [1] | Potency [2] | Potency [8] | outcome [3] | outcome [4]

CCCCC(CC)COCCC#N (centres undefined)
inactive: Potency [1] | Potency [2] | Potency [8] | outcome [3] | outcome [9]

CC1(COc2ccc(CC3SC(=O)NC3=O)cc2)CCCCC1 (centres undefined)
inactive: Potency [5] | outcome [6] | Potency [2] | Potency [8] | outcome [9]

COC(=O)C(C)(C)C
inactive: Potency [5] | Potency [2] | outcome [7] | Potency [8] | outcome [3] | outcome [4]

COc1cc(CNC(=O)CCCC/C=C/C(C)C)ccc1O
inactive: Potency [5] | outcome [10] | Potency [2] | outcome [7] | Potency [8] | outcome [4] | outcome [9]

Cc1c(Cl)cccc1Nc1ccccc1C(=O)O
inactive: Potency [5] | Potency [2] | outcome [7] | Potency [8]

CC/C=C/CCO
inactive: Potency [5] | Potency [2] | outcome [7] | Potency [8] | outcome [3]

CCC[Si](OC)(OC)OC
inactive: Potency [1] | outcome [6] | Potency [2] | outcome [7] | Potency [8] | outcome [3] | outcome [4] | outcome [9]

CC(=O)S[C@H](C(=O)N[C@H]1Cc2ccccc2[C@H]2CCC[C@@H](C(=O)O)N2C1=O)C(C)C
inactive: Potency [5] | Potency [2] | outcome [7] | outcome [4] | outcome [9]

O=C(O)c1c2ccccc2cc2ccccc12
inactive: Potency [5] | outcome [10] | outcome [6] | Potency [2] | outcome [7] | Potency [8] | outcome [3] | outcome [4] | outcome [9]

C/C(=C\C(C)CC(C)CC(C)C)C1CC(=O)OC1=O (centres undefined)
inactive: Potency [5] | outcome [10] | Potency [2] | outcome [3]

C=CC(C)CCC=C(C)C (centres undefined)
inactive: Potency [1] | Potency [2] | outcome [3] | outcome [4] | outcome [9]

Clc1nc2ccccc2nc1Cl
inactive: Potency [5] | outcome [10] | Potency [2] | Potency [8] | outcome [4]

Nc1nc(Cl)nc2c1ncn2[C@H]1C[C@H](O)[C@@H](CO)O1
inactive: Potency [5] | outcome [10] | Potency [2] | outcome [7] | Potency [8] | outcome [4] | outcome [9]

CCCCCCCCCCCCCCCCN
inactive: Potency [5] | outcome [10] | outcome [6] | Potency [2] | outcome [7] | Potency [8] | outcome [4] | outcome [9]

NC(=O)c1ccccc1
inactive: Potency [5] | outcome [6] | outcome [7] | outcome [3] | outcome [4] | outcome [9]

O=C(O)c1cc(C(=O)O)c(C(=O)O)cc1C(=O)O
inactive: outcome [6] | outcome [7] | Potency [8] | outcome [3] | outcome [4] | outcome [9]

CCn1nc(Cc2ccccc2)cc1C1CCN(C[C@H]2C[C@H](N(C)[C@@H](C(=O)O)C(C)C)C[C@@H]2c2cccc(F)c2)CC1
inactive: Potency [5] | Potency [2] | Potency [8] | outcome [9]
